This note sets out measurements from the supplement of paper PMC6411743.

Each structure is given as a SMILES string. ± gives the standard deviation of the averaged measurements. Of roughly 6,200 targets only a part is listed; those with the largest changes were picked by preference.

Common to all, as to assay: NP40-soluble protein abundance relative to vehicle (solubility fold change) (ratio); higher = more soluble protein in presence of AMP-PNP
The target of one experiment is T1, A0A0A0MSG2|J3KNW4|Q14192 (UniProt Q14192).
T1 sequence (whole entry): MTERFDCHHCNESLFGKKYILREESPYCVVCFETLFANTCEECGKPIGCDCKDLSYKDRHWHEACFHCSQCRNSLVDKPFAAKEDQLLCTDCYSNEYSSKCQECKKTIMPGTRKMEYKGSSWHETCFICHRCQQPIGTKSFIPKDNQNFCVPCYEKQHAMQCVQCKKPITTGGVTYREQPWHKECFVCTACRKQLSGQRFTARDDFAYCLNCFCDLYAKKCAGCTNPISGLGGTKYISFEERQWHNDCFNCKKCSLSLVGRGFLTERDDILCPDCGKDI
Put shortly:
(§1)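 Values are fold changes against the detergent-processed vehicle, based on vsn-normalised intensities. Jurkat crude lysate was treated at eight concentrations from 0.1 to 10 mM (10 min at room temperature, then 3 min at 37 °C), solubilised with 0.8% NP40 and benzonase, ultracentrifuged and analysed by TMT-labelled LC-MS/MS over three independent experiments.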

For the next experiment, the target named is T2, A0A0U1RRH6|O94880 (UniProt O94880).
T2 sequence (whole entry): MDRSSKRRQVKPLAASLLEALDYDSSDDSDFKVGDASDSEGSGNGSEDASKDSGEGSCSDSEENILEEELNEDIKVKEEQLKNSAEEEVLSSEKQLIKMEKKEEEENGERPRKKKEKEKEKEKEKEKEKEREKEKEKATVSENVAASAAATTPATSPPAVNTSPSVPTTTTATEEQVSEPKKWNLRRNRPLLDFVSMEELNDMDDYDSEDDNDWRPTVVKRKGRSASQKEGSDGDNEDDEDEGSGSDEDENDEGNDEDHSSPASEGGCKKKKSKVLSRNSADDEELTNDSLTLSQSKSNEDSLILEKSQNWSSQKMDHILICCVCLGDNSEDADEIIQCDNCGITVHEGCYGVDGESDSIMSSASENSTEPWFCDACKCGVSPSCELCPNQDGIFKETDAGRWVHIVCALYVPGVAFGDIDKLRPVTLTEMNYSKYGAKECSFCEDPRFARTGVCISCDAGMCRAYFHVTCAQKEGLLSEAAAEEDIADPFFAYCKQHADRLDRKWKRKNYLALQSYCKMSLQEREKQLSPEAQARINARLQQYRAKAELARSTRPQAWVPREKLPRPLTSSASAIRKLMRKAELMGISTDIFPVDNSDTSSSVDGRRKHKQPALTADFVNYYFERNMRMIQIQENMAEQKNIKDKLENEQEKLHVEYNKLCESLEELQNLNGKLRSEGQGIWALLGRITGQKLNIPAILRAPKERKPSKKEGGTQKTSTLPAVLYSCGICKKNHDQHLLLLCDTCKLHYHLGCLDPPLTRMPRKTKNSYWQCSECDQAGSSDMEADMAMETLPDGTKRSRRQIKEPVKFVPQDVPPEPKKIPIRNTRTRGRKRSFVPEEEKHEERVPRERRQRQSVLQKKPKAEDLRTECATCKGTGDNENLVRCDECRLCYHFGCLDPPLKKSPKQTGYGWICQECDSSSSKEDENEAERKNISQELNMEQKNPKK
Put shortly: as §1

The next experiment concerns the target T3, ACOX3 (UniProt O15254).
T3 sequence (whole entry): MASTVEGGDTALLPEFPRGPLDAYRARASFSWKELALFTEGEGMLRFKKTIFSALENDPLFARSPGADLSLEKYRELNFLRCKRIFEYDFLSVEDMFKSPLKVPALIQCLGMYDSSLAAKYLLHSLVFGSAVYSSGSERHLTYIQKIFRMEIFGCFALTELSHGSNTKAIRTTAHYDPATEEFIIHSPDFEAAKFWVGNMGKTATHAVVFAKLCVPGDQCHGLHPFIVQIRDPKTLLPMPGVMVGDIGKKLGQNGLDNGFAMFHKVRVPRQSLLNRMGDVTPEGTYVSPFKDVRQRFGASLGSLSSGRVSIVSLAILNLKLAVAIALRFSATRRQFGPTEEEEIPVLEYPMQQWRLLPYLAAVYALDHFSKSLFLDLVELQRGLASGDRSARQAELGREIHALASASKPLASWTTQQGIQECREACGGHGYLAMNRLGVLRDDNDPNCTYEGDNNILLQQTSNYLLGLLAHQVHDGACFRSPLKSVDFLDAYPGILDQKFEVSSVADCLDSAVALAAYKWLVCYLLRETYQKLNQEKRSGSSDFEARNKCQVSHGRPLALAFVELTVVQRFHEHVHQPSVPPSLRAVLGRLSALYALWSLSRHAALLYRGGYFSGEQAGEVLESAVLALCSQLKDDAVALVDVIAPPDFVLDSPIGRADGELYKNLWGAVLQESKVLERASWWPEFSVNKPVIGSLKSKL
Put shortly:
as §1

Another experiment concerns the target T4, C9JI46|Q8N3X6|Q8N3X6-3 (UniProt Q8N3X6).
T4 sequence (whole entry): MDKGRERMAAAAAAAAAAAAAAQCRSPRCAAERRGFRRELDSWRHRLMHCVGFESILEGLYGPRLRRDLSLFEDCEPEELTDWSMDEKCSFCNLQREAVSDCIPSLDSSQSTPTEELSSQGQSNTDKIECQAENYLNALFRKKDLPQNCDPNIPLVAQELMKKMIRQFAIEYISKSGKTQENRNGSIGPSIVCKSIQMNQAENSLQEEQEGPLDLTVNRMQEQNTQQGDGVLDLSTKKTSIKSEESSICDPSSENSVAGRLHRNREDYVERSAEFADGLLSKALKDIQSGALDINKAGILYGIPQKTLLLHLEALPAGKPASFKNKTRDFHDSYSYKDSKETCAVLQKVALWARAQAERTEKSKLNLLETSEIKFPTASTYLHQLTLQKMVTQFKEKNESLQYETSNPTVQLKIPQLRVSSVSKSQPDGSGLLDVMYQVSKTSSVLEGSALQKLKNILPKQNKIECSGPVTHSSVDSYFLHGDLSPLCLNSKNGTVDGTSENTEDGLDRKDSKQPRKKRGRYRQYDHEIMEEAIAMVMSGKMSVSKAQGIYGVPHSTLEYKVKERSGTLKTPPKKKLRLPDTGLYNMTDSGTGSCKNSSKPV
Put shortly:
as §1

On to `Nc1ncnc2c1ncn2[C@@H]1O[C@H](COP(=O)(O)OP(=O)(O)NP(=O)(O)O)[C@@H](O)[C@H]1O` [adenylyl imidodiphosphate], for which the NP40-soluble protein abundance with A0A0A0MSG2|J3KNW4|Q14192 (concentration: 1mM) was determined as 0.991 ± 0.05; with A0A0A0MSG2|J3KNW4|Q14192 (concentration: 2mM) it was 0.988 ± 0.09; with A0A0A0MSG2|J3KNW4|Q14192 (concentration: 4mM) it was 1.02 ± 0.048; with A0A0A0MSG2|J3KNW4|Q14192 (concentration: 6mM), 0.966 ± 0.036; in the experiment with A0A0A0MSG2|J3KNW4|Q14192 (concentration: 8mM) it was 0.979 ± 0.083; with A0A0A0MSG2|J3KNW4|Q14192 (concentration: 10mM), 0.947 ± 0.035. Moreover, the NP40-soluble protein abundance with A0A0U1RRH6|O94880 (concentration: 1mM) was 1.02 ± 0.036; with A0A0U1RRH6|O94880 (concentration: 2mM), 1.07 ± 0.03; with A0A0U1RRH6|O94880 (concentration: 4mM), 1.14 ± 0.025; with A0A0U1RRH6|O94880 (concentration: 6mM), 1.21 ± 0.017; in the experiment with A0A0U1RRH6|O94880 (concentration: 8mM), 1.27 ± 0.035; with A0A0U1RRH6|O94880 (concentration: 10mM), 1.36 ± 0.092. Moreover, the NP40-soluble protein abundance with ACOX3 (concentration: 1mM) amounted to 0.977 ± 0.053; with ACOX3 (concentration: 2mM), 0.928 ± 0.076; in the experiment with ACOX3 (concentration: 4mM), 0.967 ± 0.031; with ACOX3 (concentration: 6mM) it was 0.957 ± 0.057; in the experiment with ACOX3 (concentration: 8mM), 0.972 ± 0.07; with ACOX3 (concentration: 10mM), 0.918 ± 0.089. The NP40-soluble protein abundance with C9JI46|Q8N3X6|Q8N3X6-3 (concentration: 1mM) stood at 0.985 ± 0.021; in the experiment with C9JI46|Q8N3X6|Q8N3X6-3 (concentration: 2mM) it was 1.024 ± 0.0091; with C9JI46|Q8N3X6|Q8N3X6-3 (concentration: 4mM) it was 1.01 ± 0.058; with C9JI46|Q8N3X6|Q8N3X6-3 (concentration: 6mM), 0.992 ± 0.017; with C9JI46|Q8N3X6|Q8N3X6-3 (concentration: 8mM) it was 0.952 ± 0.014; with C9JI46|Q8N3X6|Q8N3X6-3 (concentration: 10mM), 1 ± 0.039.
